Assay results published in PubChem BioAssay (Tox21).
A number with no mark means an inactive call. Active and inactive are the calls of the source. Calls come from the whole dose curve.

Target: Gonadotropin-releasing hormone receptor (Homo sapiens) (UniProt P30968)
Test: Human gonadotropin-releasing hormone receptor (GnRHR) small molecule agonists, calcium flux assay in GnRHR-HEK293 cells (AID 1920063); note: nearly all actives have a fitted effect of over 35% in size
Conditions: calcium flux fluorescence, agonist mode; series mostly up to 57.6 µM; activity change: at the top concentration
Excerpt: National Center for Advancing Translational Sciences [NCATS]
Division of Preclinical Innovation [DPI]
U.S. Environmental Protection Agency [EPA]
National Institutes of Environmental Health Sciences [NIEHS]
National Toxicology Program [NTP]
U.S. Food and Drug Administration [FDA]
Gonadotropin-releasing hormone receptor (GnRHR) is a G-protein-coupled receptor (GPCR) and acts (through phospholipase C) to increase intracellular inositol trisphosphate and then release intracellular calcium stores. Cell-based GnRHR-Hek293 calcium influx assay is using HEK293 cells that have been genetically engineered to express the human GnRHR, which activity can be measured by calcium signaling. A compound/drug can activate (agonist) GnRHR that can be monitored by levels of intracellular calcium.
GnRHR-HEK293 cells developed by Codex Corp contain human GnRHR reporter gene, which was stably integrated into HEK 293 cells. The compound activation can be detected by fluorescence intensity via calcium flux assay. This cell line has been used to screen the Tox21 10K compound library to identify GnRHR agonists.
GnRHR-Hek293 cells were dispensed at 1500cells/4uL/well in 1536-well black wall/clear bottom plates using a multidrop dispenser. After the assay plates were incubated at a 37 C/5% CO2 incubator for 18 hours, 4 uL of Calcium Dye Solution was added to each well. The plates were incubated at 37 C for 1 hour. For agonist mode, 23 nL of compounds dissolved in DMSO, positive controls or DMSO only was transferred to the assay plate by a pin tool station. The fluorescence intensity in the plates was measured using FDSS 7000EX kinetic plate reader with a filter set of Ex/Em=480/540 for 3 min at 1 sec intervals. Each test compound was measured at 15 concentrations and in triplicates.
% is set by controls: 0 for no effect and ±100 for the full control effect.

Sequence of Gonadotropin-releasing hormone receptor (Homo sapiens) (P30968 whole entry, looked up): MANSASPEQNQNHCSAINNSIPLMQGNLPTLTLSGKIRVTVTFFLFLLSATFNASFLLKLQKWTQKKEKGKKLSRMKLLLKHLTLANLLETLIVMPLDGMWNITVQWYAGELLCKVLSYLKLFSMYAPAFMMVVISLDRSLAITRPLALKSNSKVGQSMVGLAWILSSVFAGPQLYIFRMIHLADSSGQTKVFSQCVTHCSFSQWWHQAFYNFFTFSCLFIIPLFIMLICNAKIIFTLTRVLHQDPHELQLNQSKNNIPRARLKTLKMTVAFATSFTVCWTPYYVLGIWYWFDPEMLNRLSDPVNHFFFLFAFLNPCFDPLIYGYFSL

SMILES | activity change | Potency
CN(C)CCOC(c1ccc(Cl)cc1)c1ccccn1 (stereo not given) | 1.58% [at 26.4 µM, stronger effect = higher value] | –
CC(C)(c1cc(Br)c(OCC(Br)CBr)c(Br)c1)c1cc(Br)c(OCC(Br)CBr)c(Br)c1 (stereo not given) | 0.363% [at 26.4 µM, stronger effect = higher value] | –
COc1cc(C(=O)N2CCOCC2)cc(OC)c1OC | 0.898% [at 26.4 µM, stronger effect = higher value] | –
CC1OC1C1CCC2(C)OC2C1 (stereo not given) | -0.228% | –
Oc1ccc(/C=C/c2cc(O)cc(O)c2)cc1 | – | inactive
COc1cccc(OC)c1C(=O)N[C@@H]1C(=O)N2[C@@H]1SC(C)(C)[C@@H]2C(=O)O | -0.166% [at 26.4 µM, stronger effect = higher value] | –
CC(C)=C1CC[C@@H](C)CC1=O | 0.09% | –
CCN(C=O)CC | -0.216% | –
OC[C@H]1O[C@@H]2O[C@H]3[C@H](O)[C@@H](O)[C@@H](O[C@H]4[C@H](O)[C@@H](O)[C@@H](O[C@H]5[C@H](O)[C@@H](O)[C@@H](O[C@H]6[C@H](O)[C@@H](O)[C@@H](O[C@H]7[C@H](O)[C@@H](O)[C@@H](O[C@H]8[C@H](O)[C@@H](O)[C@@H](O[C@H]1[C@H](O)[C@H]2O)O[C@@H]8CO)O[C@@H]7CO)O[C@@H]6CO)O[C@@H]5CO)O[C@@H]4CO)O[C@@H]3CO | – | inactive
CCCN1C=CN(C)C1 | – | inactive
C=C(C)C(=O)OCCCCCCCC(C)C | 0.0351% | –
CC(C)=CCC/C(C)=C/C#N | -0.204% | –
CC(C)C(=O)O | -0.365% | –
NC(=O)NNC(N)=O | -0.326% | –
NS(=O)(=O)c1cc2c(cc1Cl)NC(CC1CCCC1)NS2(=O)=O (stereo not given) | 0.404% [at 26.4 µM, stronger effect = higher value] | –
CC(C)(C)C(=O)C(Oc1ccc(Cl)cc1)n1ccnc1 (stereo not given) | -0.16% [at 26.4 µM, stronger effect = higher value] | –
Nc1cc([N+](=O)[O-])ccc1Cl | 0.08% | –
NC(=O)c1ccccc1Cl | 1.95% | –
COC(OC)OC | 0.804% | –
CCCCCC=O | – | inactive

SMILES | activity change | Potency
CC(C(=O)O)c1cccc(C(=O)c2ccccc2)c1 (stereo not given) | – | inactive
C=CCCC=C | 0.924% | –
Nc1nnnn1-c1ccccc1 | 1.49% [at 26.4 µM, stronger effect = higher value] | –
Cc1cccc(C)c1[N+](=O)[O-] | – | inactive
COc1ccc(C)cc1 | 0.999% | –
O=C(O)CCCCCC(=O)O | -1.83% | –
COc1cccc(OC)c1 | 0.636% | –
CC(C)c1ccc2c(C(C)C)cc(C(C)C)c(S(=O)(=O)O)c2c1 | -1.14% | –
O=C(O)CCc1ccccc1 | -0.245% | –
COC(c1ccccc1)(c1ccccc1)[C@H](Oc1nc(C)cc(C)n1)C(=O)O | -1.79% [at 26.4 µM, stronger effect = higher value] | –
CCCC(C)C(O)CC (stereo not given) | -1.01% | –
COc1ccc(C(=O)NCc2ccc(OCCN(C)C)cc2)cc1OC | 2.45% [at 26.4 µM, stronger effect = higher value] | –
COc1cccc(Br)c1 | 1.22% | –
C=C(C)[C@@H]1CCC2=CCC[C@@H](C)[C@]2(C)C1 | -0.0479% | –
C[Si]1(C)O[Si](C)(C)O[Si](C)(C)O[Si](C)(C)O[Si](C)(C)O1 | -1.27% | –
Cn1ccnc1 | -0.196% | –
CC1(C)[C@H]2CC[C@]1(C)[C@H](O)C2 | 0.551% | –
O=c1[nH][nH]c(=O)c2cc([N+](=O)[O-])ccc12 | -1.56% | –
CCCCCCCCCCCCCCO | – | inactive
COC(=O)Cc1cccc2ccccc12 | -0.274% | –
